This is a sample that favours compounds with a hit; in the whole collection about 5% have one here.
SENP6 inh = SENP6 protease inhibition; Recombinant SENP6 catalytic domain, aminoluciferin luminescence; inhibition, % at 10 µM; 330,000 tested, 1.8% active;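 active = inhibition above about 50% at the single tested dose, limit read from the data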;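 also: plate controls were DMSO wells with enzyme for no effect and DMSO wells lacking enzyme for full effect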
SENP8 block-1 = inhibitors of human SENP8 protease. Q96LD8. recombinant SENP8, Nedd8 substrate fluorescence. inhibition, % at 20 µM. 360,000 tested, 0.64% active. AID 602440; in the data active = inhibition mostly above about 40%, no sharp cut-off; inactive = mostly below about 27%
EBI2 antag = blocks human EBI2 receptor beta-arrestin signaling; EBI2 beta-arrestin recruitment, luminescence, 7a,25-OHC stimulated; inhibition, % at 5 µM; 360,000 tested, 0.81% active; in the data active = inhibition above about 38%;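 also: enzyme fragment complementation signal reports receptor beta-arrestin coupling in cells; 0% = agonist plus DMSO wells and 100% = wells without agonist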
SENP8 block-2 = inhibitors of human SENP8 protease; inhibition, % at 10 µM; 330,000 tested, 1.2% active; Q96LD8; AID 2540; purified SENP8, Z-RLRGG-aminoluciferin cleavage, luminescence; in the data active = inhibition above about 50%
SENP7 inh = blocks the human protease SENP7; recombinant SENP7, Z-RLRGG-aminoluciferin luminescence, 40 min; inhibition, % at 5 µM; 330,000 tested, 1.5% active;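 active = inhibition above about 50% at the single test dose, limit read from the data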;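 also: plate controls were DMSO with enzyme for no effect and no enzyme buffer wells for full effect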
Target sequence (Q9BQF6 706-1050 limits assumed): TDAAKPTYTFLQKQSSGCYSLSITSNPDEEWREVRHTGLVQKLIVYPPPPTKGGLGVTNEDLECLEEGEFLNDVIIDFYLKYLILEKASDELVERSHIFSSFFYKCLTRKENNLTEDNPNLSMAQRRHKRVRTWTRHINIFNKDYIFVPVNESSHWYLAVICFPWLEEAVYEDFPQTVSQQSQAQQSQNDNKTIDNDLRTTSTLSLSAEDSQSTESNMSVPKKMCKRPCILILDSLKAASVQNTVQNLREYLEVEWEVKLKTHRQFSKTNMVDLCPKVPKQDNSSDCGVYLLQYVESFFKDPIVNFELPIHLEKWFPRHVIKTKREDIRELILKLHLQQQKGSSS
AHR act = activates the human aryl hydrocarbon receptor; P35869; AHR-responsive luciferase reporter cells, luminescence; 320,000 tested, 2.5% active; activation, % at 5 µM; AID 2796; in the data active = activation above about 47%;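 also: 0% = vehicle wells and 100% = reference agonist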
SENP8 confirm = human SENP8 inhibition, confirmed | Recombinant SENP8, Z-RLRGG-aminoluciferin luminescence, 60 min | shares compounds with SENP7 inh | AID 488912 | inhibition, % at 12.5 µM | 6,200 tested, 40% active;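 active = mean inhibition across replicates above about 50%, limit read from the data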
SENP6 conf = confirmation of human SENP6 protease inhibitors | inhibition, % at 12.5 µM | 6,200 tested, 58% active | shares compounds with SENP7 inh | recombinant SENP6, Z-RLRGG-aminoluciferin luminescence
SENP7 confirm = human SENP7 inhibition, confirmed. shares compounds with SENP7 inh. inhibition, % at 12.5 µM. 6,200 tested, 69% active. recombinant SENP7, Z-RLRGG-aminoluciferin luminescence, 40 min
Casp3 select = caspase-3 inhibition (SENP selectivity assay) | shares compounds with SENP7 inh | purified caspase-3, Z-DEVD-aminoluciferin luminescence, 60 min | inhibition, % at 12.5 µM | 6,200 tested, 60% active;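 active = mean inhibition above about 50%, limit read from the data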;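 also: plate controls were enzyme with DMSO for no effect and wells without caspase-3 for full effect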
Target sequence (P42574 28-227 limits assumed): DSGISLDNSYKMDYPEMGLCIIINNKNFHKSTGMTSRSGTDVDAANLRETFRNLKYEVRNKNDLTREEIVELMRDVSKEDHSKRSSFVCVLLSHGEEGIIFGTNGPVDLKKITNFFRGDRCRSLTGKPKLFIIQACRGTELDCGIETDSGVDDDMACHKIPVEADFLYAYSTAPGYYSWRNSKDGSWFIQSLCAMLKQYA
SENP luc ctr = counter-screen for SENP inhibitors: luminescence interference; shares compounds with SENP7 inh; Pre-incubated SENP8/Z-RLRGG-aminoluciferin, luciferase luminescence interference; inhibition, % at 12.5 µM; 6,200 tested, 39% active; AID 488919;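 active = mean inhibition above about 50% when retested at one dose, limit read from the data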;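 also: plate controls were DMSO wells with completed reaction for no effect and substrate without enzyme for full effect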
* marks the source's active call; other numbers are inactive results.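 The calls were made as follows, unless noted: active = mean inhibition above about 50% in the one-dose retest (limit read from the data); inactive = the rest.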

How did CC1CCC(NC(=O)c2cccc(S(=O)(=O)NCc3ccccc3)c2)CC1 (configuration not stated) do in these assays?
SENP6 inh: 4.2; SENP8 block-1: 15.3; EBI2 antag: 0.3; SENP8 block-2: -3.5; SENP7 inh: -0.9; AHR act: 5.5

Results for COc1ccccc1/C=C/c1ccc2cccc(O)c2n1 ?
SENP6 inh: 80.7*; SENP8 block-1: -113.1; EBI2 antag: 9.3; SENP8 block-2: 50.7*; SENP7 inh: 29.1; AHR act: 75.5*; SENP8 confirm: 5.6; SENP6 conf: 72.2*; SENP7 confirm: 91.6*; Casp3 select: 56.6*; SENP luc ctr: 37.3

What do the screens show for `Cc1ccc(CNC(=O)C2CCN(S(=O)(=O)c3ccc4c(c3)CC(C)N4C(=O)C3CCC3)CC2)o1` (configuration not stated)?
SENP6 inh: -5.0; SENP8 block-1: 2.9; EBI2 antag: -1.1; SENP8 block-2: 8.7; SENP7 inh: 3.1; AHR act: -1.0

Results for Cc1ccc(-c2cc(C(=O)N3CCOCC3)no2)cc1 ?
SENP6 inh: 60.9*; SENP8 block-1: 9.8; EBI2 antag: 6.2; SENP8 block-2: 45.3; SENP7 inh: 58.1*; AHR act: -0.9; SENP8 confirm: 52.8*; SENP6 conf: 49.7; SENP7 confirm: 82.3*; Casp3 select: 81.2*; SENP luc ctr: 55.2*

Results for COc1cc(NC(=O)c2cccnc2)c(OC)cc1NC(=O)c1ccc(Br)cc1 ?
SENP6 inh: -21.9; SENP8 block-1: 7.3; EBI2 antag: 13.2; SENP8 block-2: 0.5; SENP7 inh: 3.4; AHR act: 43.3

Results for COc1ccc2nc(-c3ccc(F)cc3)sc2c1 ?
SENP6 inh: 97.1*; SENP8 block-1: -475.9; EBI2 antag: 2.1; SENP8 block-2: 73.7*; SENP7 inh: 97.0*; AHR act: 5.3; SENP8 confirm: 95.4*; SENP6 conf: 96.8*; SENP7 confirm: 101.1*; Casp3 select: 94.6*; SENP luc ctr: 77.8*

Results for O=C1N/C(=C\c2ccc(O)cc2)C(=O)c2ccccc21 ?
SENP6 inh: 96.0*; SENP8 block-1: 25.0; EBI2 antag: 0.3; SENP8 block-2: 93.8*; SENP7 inh: 85.0*; AHR act: 5.0; SENP8 confirm: 93.2*; SENP6 conf: 97.0*; SENP7 confirm: 97.0*; Casp3 select: 84.4*; SENP luc ctr: 39.6

What do the screens show for `Cc1nc(Nc2ccc(C(=O)O)cc2)sc1-c1ccccc1`?
SENP6 inh: 94.8*; SENP8 block-1: -400.2; EBI2 antag: -1.4; SENP8 block-2: 95.9*; SENP7 inh: 100.0*; AHR act: 13.8; SENP8 confirm: 71.8*; SENP6 conf: 91.9*; SENP7 confirm: 67.1*; Casp3 select: 18.2; SENP luc ctr: 6.0

How did O=C(Nc1ccon1)c1cc2c(s1)CCCC2 do in these assays?
SENP6 inh: 88.6*; SENP8 block-1: 9.5; EBI2 antag: -6.2; SENP8 block-2: 83.6*; SENP7 inh: 93.0*; AHR act: 2.9; SENP8 confirm: 8.1; SENP6 conf: 90.0*; SENP7 confirm: 100.2*; Casp3 select: 91.7*; SENP luc ctr: 63.4*

What do the screens show for `COc1ccc(/C=N/Nc2nncc3ccccc23)c(OC)c1`?
SENP6 inh: 76.6*; SENP8 block-1: 17.2; EBI2 antag: -0.8; SENP8 block-2: 64.5*; SENP7 inh: 77.9*; AHR act: 32.5; SENP8 confirm: 14.9; SENP6 conf: 72.9*; SENP7 confirm: 42.6; Casp3 select: 34.3; SENP luc ctr: 4.5

Results for Cn1nc(C(C)(C)C)cc1NC(=O)C1(C)CCN1C(=O)C1(c2ccccc2)CC1 (configuration not stated) ?
SENP8 block-1: 25.1; EBI2 antag: 3.0

Results for COc1ccccc1NC(=S)N(Cc1ccco1)Cc1cc2ccc(C)c(C)c2[nH]c1=O ?
SENP6 inh: 2.6; SENP8 block-1: -16.8; EBI2 antag: -5.5; SENP8 block-2: 3.9; SENP7 inh: 5.3; AHR act: 38.2

Results for Clc1ccc2nc(-c3ccc(Br)s3)cn2c1 ?
SENP6 inh: 80.0*; SENP8 block-1: -292.1; EBI2 antag: 30.0; SENP8 block-2: 63.3*; SENP7 inh: 4.9; AHR act: 21.3; SENP8 confirm: 14.4; SENP6 conf: 68.8*; SENP7 confirm: 86.5*; Casp3 select: 48.7; SENP luc ctr: 15.1

Results for O=C(c1cc(-c2ccc(Cl)cc2Cl)on1)N1CCCCCC1 ?
SENP6 inh: 73.1*; SENP8 block-1: 6.2; EBI2 antag: 18.0; SENP8 block-2: 55.5*; SENP7 inh: 54.4*; AHR act: -4.8; SENP8 confirm: 62.5*; SENP6 conf: 60.4*; SENP7 confirm: 82.4*; Casp3 select: 46.1; SENP luc ctr: 45.3

How did Cn1c(C(=O)NN)cc2cc(Oc3ccccc3)ccc21 do in these assays?
SENP6 inh: -34.4; SENP8 block-1: -147.5; EBI2 antag: 0.9; SENP8 block-2: -4.1; SENP7 inh: 1.8; AHR act: 2.7

What do the screens show for `Cc1ccc(C2=CC(c3cccs3)n3nnnc3N2)cc1` (configuration not stated)?
SENP6 inh: 2.1; SENP8 block-1: -23.6; EBI2 antag: -0.4; SENP8 block-2: -2.7; SENP7 inh: -0.1; AHR act: 42.1

What do the screens show for `CC1CCCN(c2ncnc3c2cnn3-c2ccc(Cl)cc2)C1` (configuration not stated)?
SENP6 inh: 94.1*; SENP8 block-1: -9.9; EBI2 antag: 14.4; SENP8 block-2: 94.4*; SENP7 inh: 95.0*; AHR act: -2.6; SENP8 confirm: 90.4*; SENP6 conf: 93.9*; SENP7 confirm: 97.5*; Casp3 select: 92.5*; SENP luc ctr: 29.4

How did Cc1c(O)ccc(C(=O)CN2CCN(Cc3ccccc3)CC2)c1O do in these assays?
SENP6 inh: -20.7; SENP8 block-1: -14.4; EBI2 antag: -11.6; SENP8 block-2: -1.4; SENP7 inh: 58.5*; AHR act: -0.6; SENP8 confirm: -12.3; SENP6 conf: -0.7; SENP7 confirm: -8.6; Casp3 select: -3.7; SENP luc ctr: -2.8

How did O=C(/C=C/c1ccccc1[N+](=O)[O-])NCCN1C(=O)S/C(=C\c2ccc(F)cc2)C1=O do in these assays?
SENP6 inh: 17.9; SENP8 block-1: 18.6; EBI2 antag: 1.4; SENP8 block-2: -11.0; SENP7 inh: 80.8*; AHR act: 7.8; SENP8 confirm: -9.5; SENP6 conf: -3.2; SENP7 confirm: -6.0; Casp3 select: 5.1; SENP luc ctr: 3.2

Screening results as filed in PubChem.
